Measured values taken from PubChem BioAssay (Tox21).
Values without a mark were called inactive. Inconclusive results are not listed. Entries that show only a call come without a potency. The source made the active and inactive calls. Unless noted, calls come from the whole dose curve; as a rule, active = well fitted curve in the direction sought with a large enough effect in the repeat runs; inconclusive = weak or mixed curves; inactive = no such curve, though single readings can be large; an effect the other way counts as inactive or inconclusive.

Key:
[1] = qHTS assay to identify small molecule agonists of the sonic hedgehog signaling (Shh) pathway (AID 1259368; calls by dose curve;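 note: NIH/3T3-derived 3T3Gli1-Luc cells carrying a stable Gli1-driven firefly luciferase reporter; series mostly up to about 92 µM; nearly all actives have a fitted effect of over 15% in size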)
Method in brief: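 Luminescence was read after 30 min at room temperature with luciferase reagent. Before that, 3T3Gli1-Luc cells (NIH/3T3 clone, stable Gli1-Luc reporter; 2,000/well) were exposed to compounds for 24 hr at 37C, 5% CO2, compounds being added 4 hr post-plating.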

[2] = qHTS assay to identify small molecule antagonists of the sonic hedgehog signaling (Shh) pathway (AID 1259369; calls by dose curve; note: nearly all actives have a fitted effect of over 45% in size; note: potency is the fitted concentration of half-maximal effect)
Method in brief: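 Antagonist mode: compound added to 3T3 Gli1-Luc cells followed by conditioned-medium stimulation, 24 h at 37 C, 5% CO2. Inhibition taken as loss of Gli1-driven luciferase luminescence.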

[3] = target: Estrogen receptor beta (Homo sapiens) (UniProt Q92731); experiment: qHTS assay to identify small molecule antagonists of the estrogen receptor beta (ER-beta) signaling pathway (AID 1259378; active = well fitted inhibition curve with a large enough effect in the signal ratio in the repeat runs, not every such curve was filed as active; the % refers to the signal ratio)
Method in brief: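 Antagonist mode: compounds added to beta-lactamase reporter HEK293T ER-beta-UAS cells stimulated with E2 (1nM final), 16 hr at 37C. LiveBLAzer B/G FRET substrate, 2 hours room temperature, fluorescence read-out.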

[4] = qHTS assay to identify small molecule agonists of the androgen receptor (AR) signaling pathway in the presence of an antagonist - cell viability counter screen (AID 1259379);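 note: MDA-kb2 human breast cancer cells carrying an MMTV luciferase reporter; series mostly up to about 92 µM; nearly all actives have a fitted effect of over 25% in size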
Method in brief: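 Cytotoxicity counter-screen run in the same wells as the nilutamide-challenged (3.0 µM final) AR agonist assay in MDA-kb2 cells. Compounds tested at 15 concentrations for 16 h, 37 °C without CO2; CellTiter-Fluor fluorescence read.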

[5] = qHTS assay to identify small molecule agonists of the estrogen receptor beta (ER-beta) signaling pathway - cell viability counter screen (AID 1259380); note: nearly all actives have a fitted effect of over 30% in size
Method in brief: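 Cell viability counter screen: CellTiter-Glo luminescence (30 min, room temperature) measured in the same wells as the beta-lactamase readout, after 16 hr compound exposure at 37C of ER-beta-bla HEK293T cells in 2% charcoal-stripped FBS medium.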

[6] = target: Androgen receptor (Homo sapiens) (UniProt P10275); experiment: qHTS assay to identify small molecule agonists of the androgen receptor (AR) signaling pathway in the presence of an antagonist (AID 1259381; calls by dose curve; note: nearly all actives have a fitted effect of over 15% in size; note: potency is the fitted concentration of half-maximal effect)
Method in brief: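 Agonist-mode confirmation run against 3.0 uM final nilutamide: compounds titrated at 15 concentrations onto MDA-kb2 MMTV-luciferase reporter cells. Luminescence measured with ONE-Glo following 16 hr incubation, 37C, 0% CO2.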

[7] = qHTS assay to identify small molecule antagonists of the estrogen receptor beta (ER-beta) signaling pathway - cell viability counter screen (AID 1259382);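 note: HEK293T cells carrying ER-beta-UAS-bla reporter stimulated with estradiol; series mostly up to about 92 µM; nearly all actives have a fitted effect of over 55% in size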
Method in brief: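 Cytotoxicity was measured in the same wells by CellTiter-Glo luminescence after 30 min at room temperature. Cells were ER-beta-bla HEK293T in charcoal-stripped serum, given compound together with 1 nM E2 and incubated 16 h at 37C.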

[8] = qHTS assay to identify small molecule agonists or antagonists of the thyroid stimulating hormone receptor (TSHR) signaling pathway - wild type cell line counter screen (AID 1259384; calls by dose curve)
Method in brief: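 Counter screen in untransfected Hek293: compounds (15-point titration, triplicate) plus phosphodiesterase inhibitor Ro20-1724 added after 18 h plating; 30 min RT. Intracellular cAMP via competitive d2/cryptate immunoassay, 1 h incubation.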

[9] = target: Thyrotropin receptor (Homo sapiens) (UniProt P16473); experiment: qHTS assay to identify small molecule antagonists of the thyroid stimulating hormone receptor (TSHR) signaling pathway (AID 1259385; calls by dose curve; note: nearly all actives have a fitted effect of over 20% in size)
Method in brief: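 Antagonist mode: compound-treated TSHR-expressing HEK293 cells were stimulated with 1.5 ng/mL TSH (final) in presence of Ro20-1724 for 30 min at RT. HTRF cAMP detection after 1 h; each compound tested at 15 concentrations, triplicate.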

[10] = qHTS assay to identify small molecule agonists of the estrogen receptor alpha (ER-alpha) signaling pathway in the presence of an antagonist - cell viability counter screen (AID 1259386); note: series mostly up to about 92 µM; nearly all actives have a fitted effect of over 30% in size
Method in brief: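 Compounds tested at 15 concentrations for 22 h at 37C alongside 10.0nM (final) ICI-182,780 antagonist, in VM7Luc4E2 cells grown in phenol red-free, charcoal-stripped medium. Viability read by CellTiter-Fluor fluorescence after 1 h reagent incubation.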

[11] = target: Progesterone receptor (Homo sapiens) (UniProt P06401); experiment: qHTS assay to identify small molecule agonists of the progesterone receptor (PR) signaling pathway (AID 1346784; calls by dose curve; note: nearly all actives have a fitted effect of over 30% in size)
Method in brief: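 The screen uses PR-UAS-bla HEK 293T cells in charcoal-stripped serum (2%). Compounds are applied for 16 hr at 37C after a 6 hr pre-incubation, and reporter activity is detected with a FRET beta-lactamase substrate after 2 hr at room temperature.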

[12] = target: Progesterone receptor (Homo sapiens) (UniProt P06401); experiment: qHTS assay to identify small molecule antagonists of the progesterone receptor (PR) signaling pathway (AID 1346795; active = well fitted inhibition curve with a large enough effect in the signal ratio in the repeat runs, not every such curve was filed as active; the % refers to the signal ratio)
Method in brief: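 After 6 hr plating at 37C in 2% stripped-serum medium, PR-UAS-bla HEK293T cells got compounds, then 1 nM R5020. Sixteen hours later, LiveBLAzer substrate was applied for 2 hr at room temperature and fluorescence was recorded.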

[13] = qHTS assay to identify small molecule antagonists of the progesterone receptor (PR) signaling pathway - cell viability counter screen (AID 1346798); note: series mostly up to about 92 µM; nearly all actives have a fitted effect of over 50% in size
Method in brief: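 Viability was determined by ATP-based luminescence (CellTiter-Glo) in PR-UAS-bla HEK293T cells cultured in 2% charcoal-stripped serum and incubated 16 hr with compounds under R5020 stimulation.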

[14] = qHTS assay to identify small molecule agonists of the progesterone receptor (PR) signaling pathway - cell viability counter screen (AID 1346799; calls by dose curve; note: nearly all actives have a fitted effect of over 45% in size)
Method in brief: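 Viability was scored by ATP luminescence (CellTiter-Glo, 30 min, room temperature) in the same wells used for the reporter readout, after 16 hr compound exposure of PR-UAS-bla HEK293T cells.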

[15] = qHTS assay to identify small molecule antagonists of the TGF-beta/Smad signaling pathway - cell viability counter screen (AID 1346824); note: nearly all actives have a fitted effect of over 50% in size
Method in brief: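 Cytotoxicity counter-screen run in the same wells as the beta-lactamase Smad reporter read: CellTiter-Glo luminescence after 30 min at room temperature. HEK 293T SBE-bla cells had 5 hr compound exposure at 37 C with TGF-beta1 (0.25 ng/mL stock).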

[16] = qHTS assay to identify small molecule agonists of the TGF-beta/Smad signaling pathway - cell viability counter screen (AID 1346829); note: top concentration of the series differs between compounds; nearly all actives have a fitted effect of over 45% in size
Method in brief: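 Cytotoxicity counter screen: CellTiter-Glo luminescence (30 min, room temperature) measured in the SBE-bla HEK 293T reporter wells after 5 hr compound treatment at 37 C and the 2 hr substrate step.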

[17] = qHTS assay to identify small molecule agonists of the TGF-beta/Smad signaling pathway (AID 1346859; active = well fitted activation curve with a large enough effect in the signal ratio in the repeat runs, not every such curve was filed as active; the % refers to the signal ratio; note: series mostly up to about 77 µM)
Method in brief: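 Dual-wavelength fluorescence (460/530 nm emission) quantified beta-lactamase expression under the Smad binding element in HEK 293T cells following 5 hr compound treatment at 37 C.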

[18] = target: Estrogen receptor (Homo sapiens) (UniProt P03372); experiment: qHTS assay to identify small molecule agonists of the estrogen receptor alpha (ER-alpha) signaling pathway in the presence of an antagonist (AID 1259383; calls by dose curve; note: top concentration of the series differs between compounds; nearly all actives have a fitted effect of over 15% in size)
Method in brief: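 Agonist-mode confirmation run in the presence of 10.0nM (final) ICI-182,780 antagonist. The reporter was ERE-driven luciferase in VM7Luc4E2 cells, grown in charcoal-stripped serum. Cells were exposed to 15-concentration compound series for 22hr, then ONE-Glo luminescence was read.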

[19] = target: Thyrotropin-releasing hormone receptor (Homo sapiens) (UniProt P34981); experiment: qHTS assay to identify small molecule antagonists of the thyrotropin-releasing hormone receptor (TRHR) signaling pathway (AID 1346877; active = well fitted inhibition curve with a large enough effect in the repeat runs, not every such curve was filed as active; note: series mostly up to about 51 µM)
Method in brief: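 Antagonist mode: after a 5 min room-temperature compound exposure, cells were stimulated with 1 nM (final) TRH. Dye-loaded TRHR-HEK293 cells were used, and calcium-dependent fluorescence was followed for 3 min, with 15-point titrations run in triplicate.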

Chain of Androgen receptor (Homo sapiens) (P10275 whole entry, looked up): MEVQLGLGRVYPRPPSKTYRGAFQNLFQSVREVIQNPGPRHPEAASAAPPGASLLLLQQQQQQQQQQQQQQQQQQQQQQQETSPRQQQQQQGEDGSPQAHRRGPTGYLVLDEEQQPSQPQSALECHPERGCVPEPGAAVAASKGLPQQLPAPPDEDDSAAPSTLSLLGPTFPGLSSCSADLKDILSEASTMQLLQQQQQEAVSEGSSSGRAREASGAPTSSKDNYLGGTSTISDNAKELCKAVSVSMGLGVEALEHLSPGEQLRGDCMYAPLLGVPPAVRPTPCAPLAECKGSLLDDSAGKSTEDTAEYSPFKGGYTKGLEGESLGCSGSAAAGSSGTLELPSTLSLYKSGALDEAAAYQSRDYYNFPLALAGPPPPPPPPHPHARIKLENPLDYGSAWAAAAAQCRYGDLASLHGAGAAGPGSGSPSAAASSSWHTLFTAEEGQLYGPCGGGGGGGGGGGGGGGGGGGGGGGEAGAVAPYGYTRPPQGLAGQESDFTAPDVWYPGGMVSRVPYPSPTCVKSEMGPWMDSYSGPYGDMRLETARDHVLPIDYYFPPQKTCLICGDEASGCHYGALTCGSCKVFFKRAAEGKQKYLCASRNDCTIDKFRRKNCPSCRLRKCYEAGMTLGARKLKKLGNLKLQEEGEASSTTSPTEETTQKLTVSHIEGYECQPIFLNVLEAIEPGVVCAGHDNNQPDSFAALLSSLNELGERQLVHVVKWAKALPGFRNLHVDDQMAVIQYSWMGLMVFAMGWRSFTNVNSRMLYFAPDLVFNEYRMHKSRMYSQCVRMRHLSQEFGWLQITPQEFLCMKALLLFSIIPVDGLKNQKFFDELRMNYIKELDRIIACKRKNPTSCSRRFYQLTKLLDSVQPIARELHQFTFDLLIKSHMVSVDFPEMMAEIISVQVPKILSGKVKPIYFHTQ
Chain of Thyrotropin receptor (Homo sapiens) (P16473 whole entry, looked up): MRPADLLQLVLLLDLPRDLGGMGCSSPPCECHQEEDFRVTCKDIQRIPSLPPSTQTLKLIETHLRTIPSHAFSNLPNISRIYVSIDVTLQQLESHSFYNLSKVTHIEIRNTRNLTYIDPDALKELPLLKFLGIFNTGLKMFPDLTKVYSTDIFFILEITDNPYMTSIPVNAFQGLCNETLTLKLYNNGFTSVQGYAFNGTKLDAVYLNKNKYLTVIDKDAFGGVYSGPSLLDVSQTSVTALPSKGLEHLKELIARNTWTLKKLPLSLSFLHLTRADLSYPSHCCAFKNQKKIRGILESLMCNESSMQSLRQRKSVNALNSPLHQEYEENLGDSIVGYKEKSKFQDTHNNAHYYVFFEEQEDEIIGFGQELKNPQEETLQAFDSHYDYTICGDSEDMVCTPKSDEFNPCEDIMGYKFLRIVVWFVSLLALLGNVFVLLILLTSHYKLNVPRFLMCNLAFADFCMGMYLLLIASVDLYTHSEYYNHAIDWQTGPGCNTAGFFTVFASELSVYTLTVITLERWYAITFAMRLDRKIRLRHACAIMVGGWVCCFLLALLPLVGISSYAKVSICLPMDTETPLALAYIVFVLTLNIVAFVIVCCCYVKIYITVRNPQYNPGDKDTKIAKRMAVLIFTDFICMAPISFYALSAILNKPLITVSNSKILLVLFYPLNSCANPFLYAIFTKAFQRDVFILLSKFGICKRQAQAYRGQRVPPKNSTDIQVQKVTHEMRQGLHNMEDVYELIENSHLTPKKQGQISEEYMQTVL
Chain of Estrogen receptor beta (Homo sapiens) (Q92731 whole entry, looked up): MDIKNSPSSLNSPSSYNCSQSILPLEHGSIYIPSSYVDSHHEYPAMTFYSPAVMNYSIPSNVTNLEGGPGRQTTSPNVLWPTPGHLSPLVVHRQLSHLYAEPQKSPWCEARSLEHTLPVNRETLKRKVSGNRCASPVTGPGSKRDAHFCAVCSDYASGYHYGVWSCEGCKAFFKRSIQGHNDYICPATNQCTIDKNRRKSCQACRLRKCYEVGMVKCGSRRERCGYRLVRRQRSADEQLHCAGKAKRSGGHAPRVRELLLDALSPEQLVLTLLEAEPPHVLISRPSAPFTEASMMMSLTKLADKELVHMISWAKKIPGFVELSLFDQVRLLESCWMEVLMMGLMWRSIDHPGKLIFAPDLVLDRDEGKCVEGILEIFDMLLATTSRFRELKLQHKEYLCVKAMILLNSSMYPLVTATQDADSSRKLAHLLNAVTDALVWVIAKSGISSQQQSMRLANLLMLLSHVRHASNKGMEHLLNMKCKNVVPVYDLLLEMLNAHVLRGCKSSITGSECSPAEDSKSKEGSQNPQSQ
Chain of Progesterone receptor (Homo sapiens) (P06401 whole entry, looked up): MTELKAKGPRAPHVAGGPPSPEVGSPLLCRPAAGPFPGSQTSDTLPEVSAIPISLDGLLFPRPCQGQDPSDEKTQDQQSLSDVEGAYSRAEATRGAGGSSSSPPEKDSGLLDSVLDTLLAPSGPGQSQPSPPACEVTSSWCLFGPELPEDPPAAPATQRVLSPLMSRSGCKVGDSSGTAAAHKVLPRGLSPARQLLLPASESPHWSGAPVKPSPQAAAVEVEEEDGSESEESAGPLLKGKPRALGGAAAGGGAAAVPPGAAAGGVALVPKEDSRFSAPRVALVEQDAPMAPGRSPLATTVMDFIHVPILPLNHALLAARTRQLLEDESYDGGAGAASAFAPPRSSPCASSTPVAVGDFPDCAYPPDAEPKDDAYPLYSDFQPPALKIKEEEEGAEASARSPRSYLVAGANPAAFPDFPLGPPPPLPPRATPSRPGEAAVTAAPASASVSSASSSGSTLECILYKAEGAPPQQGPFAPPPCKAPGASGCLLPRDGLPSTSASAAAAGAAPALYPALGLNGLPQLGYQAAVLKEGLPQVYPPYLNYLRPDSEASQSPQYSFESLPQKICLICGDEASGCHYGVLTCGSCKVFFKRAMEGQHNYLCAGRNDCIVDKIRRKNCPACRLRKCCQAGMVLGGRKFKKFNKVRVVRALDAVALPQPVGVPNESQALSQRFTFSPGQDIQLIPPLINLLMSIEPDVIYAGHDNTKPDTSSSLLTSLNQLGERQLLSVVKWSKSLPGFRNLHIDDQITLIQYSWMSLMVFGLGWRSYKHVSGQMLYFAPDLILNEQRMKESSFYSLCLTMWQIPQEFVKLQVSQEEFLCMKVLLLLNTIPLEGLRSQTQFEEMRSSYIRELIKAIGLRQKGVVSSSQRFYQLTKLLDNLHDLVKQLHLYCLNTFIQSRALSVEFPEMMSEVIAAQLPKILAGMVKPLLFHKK
Chain of Thyrotropin-releasing hormone receptor (Homo sapiens) (P34981 whole entry, looked up): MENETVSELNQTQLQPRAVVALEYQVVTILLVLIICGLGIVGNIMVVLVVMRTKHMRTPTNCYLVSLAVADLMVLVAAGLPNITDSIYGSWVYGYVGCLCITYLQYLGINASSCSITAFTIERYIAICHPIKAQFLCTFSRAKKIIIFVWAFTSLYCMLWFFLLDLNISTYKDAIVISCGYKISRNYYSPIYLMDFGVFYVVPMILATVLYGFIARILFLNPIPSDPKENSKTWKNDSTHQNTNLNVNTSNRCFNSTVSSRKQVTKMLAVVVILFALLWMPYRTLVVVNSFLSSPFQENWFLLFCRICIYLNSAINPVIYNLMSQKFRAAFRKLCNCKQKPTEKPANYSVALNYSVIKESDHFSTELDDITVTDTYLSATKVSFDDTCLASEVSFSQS
Chain of Estrogen receptor (Homo sapiens) (P03372 whole entry, looked up): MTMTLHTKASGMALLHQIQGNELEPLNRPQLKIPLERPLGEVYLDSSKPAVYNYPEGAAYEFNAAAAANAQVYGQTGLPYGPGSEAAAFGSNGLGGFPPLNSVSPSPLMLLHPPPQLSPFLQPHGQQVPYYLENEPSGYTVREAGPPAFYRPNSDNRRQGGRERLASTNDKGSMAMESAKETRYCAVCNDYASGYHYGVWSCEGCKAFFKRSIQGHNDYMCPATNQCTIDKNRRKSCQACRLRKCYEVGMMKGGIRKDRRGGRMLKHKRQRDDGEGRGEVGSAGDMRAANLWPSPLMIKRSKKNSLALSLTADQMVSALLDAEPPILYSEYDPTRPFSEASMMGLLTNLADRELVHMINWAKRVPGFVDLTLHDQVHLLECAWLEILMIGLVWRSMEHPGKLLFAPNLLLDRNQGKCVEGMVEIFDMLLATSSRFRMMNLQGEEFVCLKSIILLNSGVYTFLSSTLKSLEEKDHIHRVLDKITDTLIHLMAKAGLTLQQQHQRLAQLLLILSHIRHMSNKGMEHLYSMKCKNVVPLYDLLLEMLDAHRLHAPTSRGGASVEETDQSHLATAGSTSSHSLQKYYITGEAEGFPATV

Row | SMILES | Potency [1] | Potency [2] | Potency [3] | Potency [4] | Potency [5] | Potency [6] | Potency [7] | outcome [8] | Potency [9] | outcome [10] | Potency [11] | Potency [12] | Potency [13] | Potency [14] | outcome [15] | outcome [16] | outcome [17] | Potency [18] | outcome [19]
1 | O=S(=O)(O)c1ccccc1O | inactive | inactive | inactive | inactive | inactive | inactive | inactive | inactive | inactive | inactive | inactive | inactive | inactive | inactive | inactive | inactive | inactive | – | –
2 | NC(=O)Nc1nc2ccccc2[nH]1 | inactive | inactive | inactive | inactive | inactive | – | inactive | – | – | inactive | inactive | inactive | inactive | inactive | inactive | inactive | inactive | inactive | –
3 | N#CC1(O)CCCCC1 | inactive | 12.3 µM (active) | inactive | inactive | inactive | – | inactive | inactive | inactive | inactive | inactive | inactive | inactive | inactive | inactive | inactive | inactive | – | –
4 | O=C(O)c1ccccc1S | inactive | inactive | inactive | inactive | inactive | – | inactive | inactive | inactive | inactive | inactive | inactive | inactive | inactive | inactive | inactive | inactive | inactive | –
5 | COc1cccc(Br)c1 | inactive | inactive | inactive | inactive | inactive | inactive | inactive | inactive | inactive | inactive | inactive | inactive | – | inactive | inactive | inactive | inactive | – | inactive
6 | C=CCOCC(O)CS(=O)(=O)O (stereo not given) | inactive | inactive | inactive | inactive | inactive | – | inactive | inactive | inactive | inactive | inactive | inactive | inactive | inactive | inactive | inactive | inactive | inactive | inactive
7 | CC(=O)CCc1ccc(O)cc1 | inactive | inactive | inactive | inactive | inactive | – | inactive | inactive | inactive | inactive | inactive | inactive | inactive | inactive | inactive | inactive | inactive | – | inactive
8 | CCC(C)(C)C1CCC(OC)CC1 (stereo not given) | inactive | inactive | inactive | inactive | inactive | – | inactive | inactive | inactive | inactive | inactive | inactive | inactive | inactive | inactive | inactive | inactive | inactive | inactive
9 | CCCC(=O)O[C@]1(C(=O)CCl)[C@@H](C)C[C@H]2[C@@H]3CCC4=CC(=O)C=C[C@]4(C)[C@@]3(F)C(=O)C[C@@]21C | inactive | inactive | – | inactive | inactive | 0.0047 µM (active) | inactive | inactive | – | inactive | – | – | – | – | inactive | inactive | inactive | inactive | inactive
10 | OC1OC[C@@H](O)[C@H](O)[C@H]1O (stereo not given in full) | inactive | inactive | inactive | inactive | inactive | – | inactive | – | – | inactive | inactive | inactive | inactive | inactive | inactive | inactive | inactive | – | inactive
11 | NC(=O)c1ncn([C@@H]2O[C@H](CO)[C@@H](O)[C@H]2O)c1N | inactive | inactive | – | inactive | inactive | – | inactive | inactive | inactive | inactive | inactive | inactive | inactive | inactive | inactive | inactive | inactive | inactive | inactive
12 | C#CC(C)(O)CC(C)C (stereo not given) | inactive | inactive | inactive | inactive | inactive | – | inactive | inactive | – | inactive | inactive | inactive | – | inactive | inactive | inactive | inactive | – | inactive
13 | COc1cc(C(=O)N2CCOCC2)cc(OC)c1OC | inactive | inactive | inactive | inactive | – | – | inactive | – | – | inactive | – | – | inactive | inactive | inactive | inactive | inactive | – | –
14 | Cc1cc(C)c(NC(=O)CN(CC(=O)O)CC(=O)O)c(C)c1Br | inactive | inactive | inactive | inactive | inactive | – | inactive | – | – | inactive | inactive | inactive | inactive | inactive | inactive | inactive | inactive | – | –
15 | CC(C)COC(=O)c1ccccc1O | inactive | inactive | – | inactive | inactive | – | inactive | inactive | inactive | inactive | inactive | inactive | – | inactive | – | inactive | inactive | inactive | inactive
